BCR signal inh – inhibitors of chronic active B-cell receptor signaling; actives 0.05% (n = 340,000); Potency, µM (highest dose often 46.1 µM), for the others: at the top dose activity change, negative = inhibition, most hits filed as inhibitors; ABC-DLBCL IkBa-CBG/CBR reporter, luminescence ratio, 4 h; active means well fitted inhibition curve with a large enough effect in the signal ratio, with a control signal flat, not every such curve was filed as active; inconclusive means small, poorly fitted or top-dose-only effect, or effect the other way, or a change in a side signal; the % refers to the signal ratio;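 further: potency means the concentration at half of the fitted maximal effect; plate controls were basal doxycycline-induced cells for no effect and cells given 10 µM MG132 for full effect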
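TMD8 ABC-DLBCL cells carrying doxycycline-inducible green luciferase fused to IkappaBalpha plus unfused red luciferase were exposed to compounds (up to 46 uM) for 4 hrs at 37C. Activity came from the overlap-corrected green/red luminescence ratio.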
MCF10A rereplic – induces DNA re-replication in MCF 10a normal breast cells; Potency, µM (series often up to 46.1 µM), for the others: at the highest dose activity, positive = re-replication, usual class: activators; AID 624296; MCF 10A DNA re-replication, Hoechst nuclear intensity, 48 h; actives 2.9% (n = 350,000); further: potency means the concentration at half of the fitted maximal effect; % of control where 0% means no effect; nearly all actives have a fitted effect of over 50% in size
SW480 rereplic – inducers of DNA re-replication in SW480 colon cancer cells; actives 1.8% (n = 340,000); SW480 DNA re-replication, Hoechst DNA content imaging, 48 h; Potency, µM (highest dose often 46.1 µM), without a hit: at the highest dose re-replication activation, actives largely listed as activators; further: potency means the concentration at half of the fitted maximal effect; % of control where 0% means no effect; nearly all actives have a fitted effect of over 55% in size
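Cells (250 per well) received 23 nL compound or DMSO by pin tool and were kept 48 hr at 37 C, 5% CO2. Nuclei were then stained with Hoechst for 40 min and scanned for DNA content.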
IL-1B inflam inh – inhibitors of inflammasome signaling (IL-1 beta secretion). activity change, % at 57.5 µM. actives 4.7% (n = 360,000). THP-1 LPS/ATP IL-1B secretion, AlphaLISA, 16 h; active compounds read low; in the data active means activity change below about -50%; inconclusive means mostly about -30% to -49%; further: on the % scale 0 is the no-effect control and ±100 the full control effect
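Secreted IL-1B measured by AlphaLISA bead assay after 16 h compound exposure of THP-1 cells; compounds (final up to 57.5 uM) added 1 h before LPS (250 ng/mL) and ATP (1.25 mM) stimulation; lower signal means less secretion.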
DT40 TDP1 CPT – growth inhibition of DT40 Tdp1-/-;hTDP1 cells with camptothecin (screen for TDP1 inhibitors); chicken DT40 Tdp1-/-;hTDP1 cells + 20 nM CPT, ATP luminescence, 48 h; Potency, µM (titrated, usually from 46.2 µM), for the others: top-dose activity change, negative = growth inhibition, usual class: inhibitors; actives 12% (n = 420,000); AID 686979; further: potency means the concentration at half of the fitted maximal effect; on the % scale 0 is the no-effect control and ±100 the full control effect; nearly all actives have a fitted effect of over 55% in size
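Cell growth measured by CellTiter-Glo luminescence after a minimum 48 h, 37 C compound exposure with 20 nM CPT in Tdp1-knockout DT40 cells stably expressing hTDP1, seeded 400/well; qHTS titration format.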
DT40 TDP1 no CPT – qHTS for Inhibitors of human tyrosyl-DNA phosphodiesterase 1 (TDP1): qHTS in cells in absence of CPT. DT40 Tdp1-/- hTDP1 cells, no CPT, ATP luminescence, 48 h. Potency, µM (titrated, usually from 46.2 µM), inactives show at the top dose activity change, negative = growth inhibition, actives largely listed as inhibitors. actives 15% (n = 420,000). AID 686978, 2013; further: potency means the concentration at half of the fitted maximal effect; on the % scale 0 is the no-effect control and ±100 the full control effect; nearly all actives have a fitted effect of over 55% in size
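Growth of hTDP1-complemented DT40 Tdp1-knockout cells is measured by ATP luminescence after at least 48 hr compound exposure at 37 °C, with DMSO substituting for the 20 nM CPT used in the parallel screen.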
* = called active by the depositor; ? = inconclusive; nt = no result shown; [ ] = another dose, or the depositor's remark. Only some compounds are listed: those with a hit (about 19% of all), similar ones and a draw of the others. Unless noted, the call rests on the fitted dose curve; in most records, active means well fitted curve in the direction sought with a large enough effect; inconclusive means small, poorly fitted or top-dose-only effect, or another doubt; inactive means no such curve, though single readings can be large; an effect the other way counts as inactive or inconclusive.

SMILES | BCR signal inh | MCF10A rereplic | SW480 rereplic | IL-1B inflam inh | DT40 TDP1 CPT | DT40 TDP1 no CPT
O=C(CN1C(=O)CSc2ccc(S(=O)(=O)N3CCOCC3)cc21)NCc1ccc(F)cc1 | 7% | -2% | -1% | -16 | -9% | 6%
CCNc1nc2ccccc2[nH]1 | ? | -8% | 2% | -7 | 1% | -21%
CNS(=O)(=O)c1cn(CC(=O)N2CCN(c3ccccc3F)CC2)cc1S(=O)(=O)NC | nt | nt | nt | nt | -4% | -25%
COC(=O)c1c(NC(=O)c2ccc(C(=O)c3ccccc3)cc2)sc2c1CC(C)(C)NC2(C)C | nt | nt | nt | -4 | -14% | ?
O=C(COC(=O)CSc1ccc(Cl)cc1)Nc1ccc2[nH]c(=O)[nH]c2c1 | 2% | 8% | -6% | 0 | -8% | ?
O=c1[nH]c(=S)[nH]c2c1C(c1cccc(C(F)(F)F)c1)OC(CCc1ccccc1)C2 (centres undefined) | nt | nt | nt | 4 | ? | ?
Cc1c(C(=O)N2CCC[C@H]2CO)oc2c(F)cccc12 | ? | 0% | 5% | 0 | -25% | -5%
CCCCCCCSc1ncnc2[nH]ncc12 | nt | ? | ? | -10 | ? | ?
C=CCn1c(SCC(=O)c2ccc(O)c(O)c2)nnc1-c1ccc(C)cc1 | ? | -4% | -85%[9.22 µM] | 7 | 16µM* | ?
CCc1cc(Cn2nc(-c3ccccc3)cc2C(=O)NCc2cccc(Br)c2)on1 | 1% | ? | 13% | -53* | ? | 16µM*
CCOc1ccc2c(c1)C(C)=CC(C)(C)N2S(=O)(=O)c1ccc(F)cc1 | ? | ? | ? | 143 | ? | ?
Cc1cc(C)c2c(=O)c3c(oc2c1)C(=O)N(CCCOC(C)C)C3c1ccccc1F (centres undefined) | nt | nt | nt | nt | 5% | ?
NC(=S)N/N=C/c1ccc(C(F)(F)F)cc1 | ? | ? | nt | 0 | 21µM* | 16µM*
CCN1CCC(Nc2ccnc3cc(Cl)ccc23)CC1 | ? | -3% | 1% | -6 | -7% | 0%
CSc1ccc(/C=C/c2ccc3cccc(O)c3n2)cc1 | ? | 21µM* | 23% | 20 | 16µM* | 21µM*
CNc1ncncc1-c1ccc(C(=O)N(C)C)cc1 | nt | nt | nt | nt | -3% | -1%
COc1ccc(-c2nc3ccc(C)cn3c2Cc2ccsc2)cc1OC | nt | nt | nt | -17 | 8.2µM* | 7.3µM*
CCOc1ccc(C(=O)O/N=C(\N)c2ccccn2)cc1 | ? | 0% | -6% | -9 | -9% | ?
COc1cccc(NC(=O)Nc2ccc3nsnc3c2)c1 | ? | 6% | -1% | -56* | ? | ?
Cc1ccc2cccc(OCCCOc3ccccc3F)c2n1 | ? | 13µM* | ? | -56* | ? | ?
COc1ccc(NC(=O)C2CCN(S(=O)(=O)c3cn(C)nc3C)CC2)cc1 | 2% | 28% | -20% | 26 | -8% | -12%
COc1ccc2cc(C(N)=O)c(=Nc3ccc(C)cc3)oc2c1 | -8% | 3% | -5% | -2 | -17% | 8.2µM*
CN1CCN(c2ccc(NC(=O)c3ccc(-c4ccc(Br)cc4)o3)cc2)CC1 | ? | ? | ? | -92* | ? | 29µM*
CCOc1ccc(S(=O)(=O)c2ccc(C)cc2)c2c1no[n+]2[O-] | nt | nt | nt | -1 | 15µM* | 18µM*
CC(C)(C)C(=O)COC(=O)c1c2c(nc3ccccc13)CCC2 | -6% | -3% | 2% | 45 | -3% | -25%
CCOc1cc(-c2noc(N)c2C#N)cc(OCC)c1OCC | ? | 1% | -2% | 6 | ? | ?
Cn1c(C(C#N)C(=O)c2sc3ccccc3c2Cl)nc2ccccc21 (centres undefined) | 3% | 4% | -7% | -21 | ? | 16µM*
CN(C)c1ccc(/C=C(/C(=O)c2ccc(Cl)cc2Cl)n2cncn2)cc1 | 0% | ? | 18µM* | -10 | 23µM* | 23µM*

Screens: PubChem BioAssay, National Center for Advancing Translational Sciences (NCATS)
